Source: PubChem BioAssay AID1159580 (chemical genetic matrix, 2015)
Values joined by “and” are separate entries in the source; they are usually repeats but may differ in a detail not shown here. Equal entries are not always repeated. In all, about 5,500 compounds went through this assay and about 2,000 (36%) were called active. Another 18% or so got no clear call; they are omitted. No stated cut-off is given here; in the data, active means normalized growth mostly below about 0.91 (no sharp cut-off); inconclusive means no clear call, values can overlap the other calls; inactive means mostly above about 0.92. The list shows a part of the results.

Assay: chemical genetic growth profiling, strain panel (AID 1159580);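 further: tested at 20 µM; growth read once vehicle control cultures reached saturation at 30 °C; 1 = growth at the plate median or of vehicle wells; lower values mean less growth of the strain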
Conditions: growth OD

Measured: normalized growth

Cn1cnc2c1c(=O)[nH]c(=O)n2C
inactive: S. cerevisiae deletion strains, locus YJR075W, strain HOC1, hits give low values 1.03 | S. cerevisiae deletion strains, locus YKL009W, strain mrt4, hits give low values 0.989 | S. cerevisiae deletion strains, locus YKL068W, hits give low values 1.01 | S. cerevisiae deletion strains, locus YKL085W, strain MDH1 (second series), hits give low values 1.01 | S. cerevisiae deletion strains, locus YKL085W, strain MDH1, hits give low values 1.01 | S. cerevisiae deletion strains, locus YKL160W, strain elf1, hits give low values 0.995 | S. cerevisiae deletion strains, locus YKL190W, strain CNB1, hits give low values 1.01 | S. cerevisiae deletion strains, locus YKR001C, strain vps1, hits give low values 1 | S. cerevisiae deletion strains, locus YKR026C, strain gcn3, hits give low values 0.961 | S. cerevisiae deletion strains, locus YKR091W, strain srl3, hits give low values 0.964 | S. cerevisiae deletion strains, locus YLL001W, strain dnm1, hits give low values 0.994 | S. cerevisiae deletion strains, locus YLL026W, hits give low values 0.996 | S. cerevisiae deletion strains, locus YLL041C, strain sdh2, hits give low values 1.01 | S. cerevisiae deletion strains, locus YLR027C, strain aat2, hits give low values 0.987 | S. cerevisiae deletion strains, locus YLR039C, strain RIC1, hits give low values 1.02 | S. cerevisiae deletion strains, locus YLR058C, strain SHM2, hits give low values 1.01 | S. cerevisiae deletion strains, locus YLR102C, strain apc9, hits give low values 1.01 | S. cerevisiae deletion strains, locus YLR113W, strain HOG1, hits give low values 0.973 | S. cerevisiae deletion strains, locus YLR221C, strain rsa3, hits give low values 0.976 | S. cerevisiae deletion strains, locus YLR258W, strain gsy2, hits give low values 1 | S. cerevisiae deletion strains, locus YLR262C, strain YPT6 (second series), hits give low values 0.978 | S. cerevisiae deletion strains, locus YLR262C, strain YPT6, hits give low values 1.04 | S. cerevisiae deletion strains, locus YLR268W, strain sec22, hits give low values 1.04 | S. cerevisiae deletion strains, locus YLR320W, strain mms22, hits give low values 1 | S. cerevisiae deletion strains, locus YLR330W, strain CHS5, hits give low values 1.01 | S. cerevisiae deletion strains, locus YLR342W, strain FKS1 (second series), hits give low values 1.01 | S. cerevisiae deletion strains, locus YLR342W, strain FKS1, hits give low values 0.978 | S. cerevisiae deletion strains, locus YLR357W, strain rsc2, hits give low values 1 | S. cerevisiae deletion strains, locus YLR370C, strain arc18, hits give low values 0.97 | S. cerevisiae deletion strains, locus YLR371W, strain rom2, hits give low values 1.03 | S. cerevisiae deletion strains, locus YLR384C, strain iki3, hits give low values 0.994 | S. cerevisiae deletion strains, locus YLR418C, strain cdc73, hits give low values 0.99 | S. cerevisiae deletion strains, locus YML016C, strain PPZ1, hits give low values 1.01 | S. cerevisiae deletion strains, locus YML032C, strain rad52, hits give low values 1.03 | S. cerevisiae deletion strains, locus YML120C, strain ndi1, hits give low values 0.959 | S. cerevisiae deletion strains, locus YML124C, strain tub3, hits give low values 1.01 | S. cerevisiae deletion strains, locus YMR058W, strain fet3, hits give low values 0.97 | S. cerevisiae deletion strains, locus YMR078C, strain ctf18, hits give low values 1.01 | S. cerevisiae deletion strains, locus YMR125W, strain sto1, hits give low values 0.978 | S. cerevisiae deletion strains, locus YMR129W, hits give low values 0.979 | S. cerevisiae deletion strains, locus YMR205C, strain PFK2, hits give low values 0.979 | S. cerevisiae deletion strains, locus YMR223W, strain ubp8, hits give low values 1 | S. cerevisiae deletion strains, locus YMR231W, strain pep5, hits give low values 1 | S. cerevisiae deletion strains, locus YMR263W, strain SAP30, hits give low values 1.01 and 0.995 | S. cerevisiae deletion strains, locus YMR307W, strain GAS1, hits give low values 0.981 and 0.999 | S. cerevisiae deletion strains, locus YNL067W, strain RPL9B, hits give low values 1.02 | S. cerevisiae deletion strains, locus YNL071W, strain lat1, hits give low values 0.983 | S. cerevisiae deletion strains, locus YNL128W, strain TEP1, hits give low values 1.02 and 1.01 | S. cerevisiae deletion strains, locus YNL153C, strain GIM3, hits give low values 1.01 | S. cerevisiae deletion strains, locus YNL175C, strain NOP13, hits give low values 0.995 | S. cerevisiae deletion strains, locus YNL183C, strain NPR1, hits give low values 0.948 | S. cerevisiae deletion strains, locus YNL197C, strain WHI3, hits give low values 1.02 | S. cerevisiae deletion strains, locus YNL209W, strain ssb2, hits give low values 0.986 | S. cerevisiae deletion strains, locus YNL224C, strain SQS1, hits give low values 1.01 | S. cerevisiae deletion strains, locus YNL233W, strain BNI4, hits give low values 1.01 | S. cerevisiae deletion strains, locus YNL248C, strain rpa49, hits give low values 0.978 | S. cerevisiae deletion strains, locus YNL250W, strain rad50, hits give low values 1.02 | S. cerevisiae deletion strains, locus YNL271C, strain bni1, hits give low values 1.01 | S. cerevisiae deletion strains, locus YNL298W, strain CLA4, hits give low values 1 | S. cerevisiae deletion strains, locus YNL307C, strain MCK1, hits give low values 1 | S. cerevisiae deletion strains, locus YNL322C, strain KRE1 (second series), hits give low values 0.953 | S. cerevisiae deletion strains, locus YNL322C, strain KRE1, hits give low values 1.01 and 1.02 | S. cerevisiae deletion strains, locus YNR049C, strain mso1, hits give low values 0.993 | S. cerevisiae deletion strains, locus YNR052C, strain pop2, hits give low values 1.01 | S. cerevisiae deletion strains, locus YOL006C, strain TOP1, hits give low values 1.06 | S. cerevisiae deletion strains, locus YOL012C, strain htz1 0.781 | S. cerevisiae deletion strains, locus YOL147C, strain pex11, hits give low values 1.01 | S. cerevisiae deletion strains, locus YOR001W, strain rrp6, hits give low values 0.986 | S. cerevisiae deletion strains, locus YOR061W, strain CKA2, hits give low values 1.01 | S. cerevisiae deletion strains, locus YOR069W, strain VPS5, hits give low values 1.01 | S. cerevisiae deletion strains, locus YOR070C, strain gyp1, hits give low values 1 | S. cerevisiae deletion strains, locus YOR080W, strain dia2, hits give low values 0.972 | S. cerevisiae deletion strains, locus YOR083W, strain WHI5 (second series), hits give low values 1 | S. cerevisiae deletion strains, locus YOR083W, strain WHI5, hits give low values 0.979 | S. cerevisiae deletion strains, locus YOR106W, strain vam3, hits give low values 0.977 | S. cerevisiae deletion strains, locus YOR136W, strain idh2, hits give low values 1.01 | S. cerevisiae deletion strains, locus YOR144C, strain elg1, hits give low values 1.01 | S. cerevisiae deletion strains, locus YOR184W, strain ser1, hits give low values 1.01 | S. cerevisiae deletion strains, locus YOR231W, strain MKK1, hits give low values 0.976 | S. cerevisiae deletion strains, locus YOR265W, strain rbl2, hits give low values 0.997 | S. cerevisiae deletion strains, locus YOR270C, strain vph1, hits give low values 0.986 | S. cerevisiae deletion strains, locus YOR290C, strain snf2, hits give low values 0.994 | S. cerevisiae deletion strains, locus YOR316C, strain cot1, hits give low values 1.01 | S. cerevisiae deletion strains, locus YPL051W, strain arl3, hits give low values 1 | S. cerevisiae deletion strains, locus YPL055C, strain LGE1, hits give low values 1.01 and 1.03 | S. cerevisiae deletion strains, locus YPL078C, strain atp4, hits give low values 0.979 | S. cerevisiae deletion strains, locus YPL106C, strain sse1, hits give low values 0.954 | S. cerevisiae deletion strains, locus YPL240C, strain hsp82, hits give low values 0.989 | S. cerevisiae deletion strains, locus YPL241C, strain CIN2, hits give low values 1.01 | S. cerevisiae deletion strains, locus YPL256C, strain CLN2, hits give low values 0.932 | S. cerevisiae deletion strains, locus YPR119W, strain clb2, hits give low values 1.02 | S. cerevisiae deletion strains, locus YPR141C, strain kar3, hits give low values 1.01 | S. cerevisiae deletion strains, locus YPR163C, strain tif3, hits give low values 1.01 | S. cerevisiae deletion strains, locus YPR167C, strain met16, hits give low values 1.01 | S. cerevisiae deletion strains, strain wtn01, hits give low values 1.01 | S. cerevisiae strains, strain wild type, hits give low values 1.01
